# Laboratory results taken from PubChem BioAssay (NCI).
# About 79,000 compounds went through this panel and 15% of them were active in at least one assay; those are over-represented in the sample as a whole. A number with no mark means an inactive call. Active and inactive are the calls of the source. Rule as the data show it: active = growth inhibition above about 70%; inactive = the rest.
# Experiments:
# [1] = NCI Yeast Anticancer Drug Screen. Data for the rad52 strain (AID 147);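 also: 0% = growth of vehicle-treated control cultures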; conditions: S. cerevisiae rad52 mutant growth inhibition, hits give high values
# Outline: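 The repair-mutant yeast strain was incubated with compounds, then growth was read and inhibition derived relative to vehicle.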
# [2] = NCI Yeast Anticancer Drug Screen. Data for the wt1 strain (AID 149);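 also: 0% = growth of vehicle-treated wt1 cultures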; conditions: S. cerevisiae wt1 strain (SPY 50644) growth inhibition, hits give high values
# Outline: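 The wt1 strain was treated with compounds, and growth was compared with vehicle-treated cultures to give inhibition.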
# [3] = NCI Yeast Anticancer Drug Screen. Data for the rad50EPP+ strain (AID 151);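 also: 0% = growth of vehicle-treated control cultures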; conditions: S. cerevisiae rad50 mutant strain, hits give high values
# Outline: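 Vehicle-normalised growth inhibition; rad50EPP+ yeast strain, altered in DNA damage repair, compound-treated.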
# [4] = NCI Yeast Anticancer Drug Screen. Data for the rad50 strain (AID 155);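 also: 0% = growth of vehicle-only cultures of the same strain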; conditions: S. cerevisiae rad50 strain growth inhibition, hits give high values
# Outline: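 Cells are treated with compound, grown, and their growth is then scored against vehicle-only cultures of the same repair-deficient yeast strain.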
# [5] = NCI Yeast Anticancer Drug Screen. Data for the mec2-1 strain (AID 157); conditions: S. cerevisiae mec2-1 strain, hits give high values
# Outline: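 Mutant yeast (mec2-1) grown with compound; growth inhibition relative to vehicle control reported.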
# [6] = NCI Yeast Anticancer Drug Screen. Data for the rad14 strain (AID 159);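 also: 0% = growth of vehicle-treated control cultures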; conditions: S. cerevisiae rad14 strain growth inhibition, hits give high values
# Outline: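 Readout: yeast growth inhibition, referenced to vehicle-only cultures. Strain bears a defined alteration in DNA damage repair.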
# [7] = NCI Yeast Anticancer Drug Screen. Data for the sgs1 mgt1 strain (AID 161);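 also: 0% = growth of cultures given vehicle only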; conditions: S. cerevisiae sgs1 mgt1 strain, hits give high values
# Outline: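 This yeast growth screen uses a strain with defined DNA-repair lesions; compound-treated growth is compared with vehicle-treated growth.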
# [8] = NCI Yeast Anticancer Drug Screen. Data for the CLN2oe strain (AID 163);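 also: 0% = growth of vehicle-only control cultures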; conditions: S. cerevisiae CLN2oe strain, hits give high values
# Outline: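 Compounds are applied to yeast harbouring a defined cell-cycle control change; reduced growth compared with vehicle-treated controls gives the value.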
# [9] = NCI Yeast Anticancer Drug Screen. Data for the cln2 rad14 strain (AID 165);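 also: 0% = growth equal to vehicle treated cultures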; conditions: S. cerevisiae cln2 rad14 strain, hits give high values
# Outline: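 Readout is yeast growth inhibition versus vehicle-treated controls, using a strain with cln2 and rad14 alterations exposed to compound.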
# [10] = NCI Yeast Anticancer Drug Screen. Data for the bub3 strain (AID 167); conditions: S. cerevisiae bub3 mutant strain, hits give high values
# Outline: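 Part of a panel of yeast mutants defective in DNA damage repair or cell cycle regulation. Each strain is grown with compound, and inhibition is calculated relative to solvent-treated cultures.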
# [11] = NCI Yeast Anticancer Drug Screen. Data for the wt2 strain (AID 169);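 also: 0% = growth of vehicle-treated yeast cultures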; conditions: S. cerevisiae wt2 strain growth inhibition, hits give high values
# Outline: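 Against vehicle-treated controls, the growth of yeast exposed to each compound was compared, and the inhibition was recorded.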
# [12] = NCI Yeast Anticancer Drug Screen. Data for the sgs1 strain (AID 173);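 also: 0% = growth of vehicle-only control cultures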; conditions: S. cerevisiae sgs1 mutant, hits give high values
# Outline: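 Each compound was added to cultures of the altered yeast strain. Growth was recorded, and inhibition was derived by comparison with vehicle controls.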
# [13] = NCI Yeast Anticancer Drug Screen. Data for the mlh1 rad18 strain (AID 175); conditions: S. cerevisiae mlh1 rad18 strain growth inhibition, hits give high values
# Outline: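 Genetically defined yeast (DNA repair-deficient) exposed to compounds; growth inhibition determined relative to vehicle.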
# [14] = NCI Yeast Anticancer Drug Screen. Data for the rad18 strain (AID 177); conditions: S. cerevisiae rad18 mutant growth inhibition, hits give high values
# Outline: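 Vehicle-treated cultures served as the baseline for scoring compound-induced growth inhibition in DNA-repair-mutant yeast.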
# [15] = NCI Yeast Anticancer Drug Screen. Data for the mlh1 strain (AID 171);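 also: 0% = growth of vehicle-treated control cultures of the same strain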; conditions: S. cerevisiae mlh1 strain growth inhibition, hits give high values
# Outline: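 Measured: yeast growth. Reference: vehicle-treated controls. Organism: strain with a defined alteration affecting DNA damage repair or cell cycle control, treated with compound.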
# [16] = at 5.0 µM (retest, dose inferred, filed as 0.5)
# [17] = at 50.0 µM (retest, dose inferred, filed as 5.0)
smiles,measurement,setting,value
CN(C)CC1CCCc2ccccc2C1=O (stereo unspecified),growth inhibition,[1]; at 1.2 µM,-43%
same,growth inhibition,[1]; at 3.7 µM,-39%
same,growth inhibition,[1]; at 11.0 µM,-41%
same,growth inhibition,[1]; at 33.0 µM,2%
same,growth inhibition,[1]; at 100.0 µM,76% (active)
same,growth inhibition,[2]; at 1.2 µM,1%
same,growth inhibition,[2]; at 3.7 µM,-11%
same,growth inhibition,[2]; at 11.0 µM,-1%
same,growth inhibition,[2]; at 33.0 µM,9%
same,growth inhibition,[2]; at 100.0 µM,53%
same,growth inhibition,[3]; at 1.2 µM,6%
same,growth inhibition,[3]; at 3.7 µM,-4%
same,growth inhibition,[3]; at 11.0 µM,26%
same,growth inhibition,[3]; at 33.0 µM,76% (active)
same,growth inhibition,[3]; at 100.0 µM,97% (active)
same,growth inhibition,[4]; at 1.2 µM,-5%
same,growth inhibition,[4]; at 3.7 µM,-2%
same,growth inhibition,[4]; [16],-14%
same,growth inhibition,[4]; at 11.0 µM,5%
same,growth inhibition,[4]; at 33.0 µM,41%
same,growth inhibition,[4]; [17],40%
same,growth inhibition,[4]; at 50.0 µM,66.2%
same,growth inhibition,[4]; at 100.0 µM,91% (active)
same,growth inhibition,[5]; at 1.2 µM,-4%
same,growth inhibition,[5]; at 3.7 µM,-12%
same,growth inhibition,[5]; [16],-11%
same,growth inhibition,[5]; at 11.0 µM,-7%
same,growth inhibition,[5]; at 33.0 µM,20%
same,growth inhibition,[5]; [17],-2%
same,growth inhibition,[5]; at 50.0 µM,23.4%
same,growth inhibition,[5]; at 100.0 µM,85% (active)
same,growth inhibition,[6]; at 1.2 µM,-6%
same,growth inhibition,[6]; at 3.7 µM,-13%
same,growth inhibition,[6]; at 11.0 µM,3%
same,growth inhibition,[6]; at 33.0 µM,12%
same,growth inhibition,[6]; at 100.0 µM,81% (active)
same,growth inhibition,[7]; [16],-1%
same,growth inhibition,[7]; [17],22%
same,growth inhibition,[7]; at 50.0 µM,50.3%
same,growth inhibition,[8]; at 1.2 µM,-7%
same,growth inhibition,[8]; at 3.7 µM,1%
same,growth inhibition,[8]; at 11.0 µM,22%
same,growth inhibition,[8]; at 33.0 µM,14%
same,growth inhibition,[8]; at 100.0 µM,89% (active)
same,growth inhibition,[9]; [16],-10%
same,growth inhibition,[9]; [17],20%
same,growth inhibition,[9]; at 50.0 µM,5.05%
same,growth inhibition,[10]; at 1.2 µM,24%
same,growth inhibition,[10]; at 3.7 µM,23%
same,growth inhibition,[10]; [16],-25%
same,growth inhibition,[10]; at 11.0 µM,19%
same,growth inhibition,[10]; at 33.0 µM,28%
same,growth inhibition,[10]; [17],40%
same,growth inhibition,[10]; at 50.0 µM,32.3%
same,growth inhibition,[10]; at 100.0 µM,95% (active)
same,growth inhibition,[11]; at 1.2 µM,-32%
same,growth inhibition,[11]; at 3.7 µM,-31%
same,growth inhibition,[11]; at 11.0 µM,-36%
same,growth inhibition,[11]; at 33.0 µM,-1%
same,growth inhibition,[11]; at 100.0 µM,76% (active)
same,growth inhibition,[12]; at 1.2 µM,-15%
same,growth inhibition,[12]; at 3.7 µM,-12%
same,growth inhibition,[12]; at 11.0 µM,12%
same,growth inhibition,[12]; at 33.0 µM,32%
same,growth inhibition,[12]; at 100.0 µM,84% (active)
same,growth inhibition,[13]; [16],13%
same,growth inhibition,[13]; [17],66%
same,growth inhibition,[13]; at 50.0 µM,70.2% (active)
same,growth inhibition,[14]; at 1.2 µM,-14%
same,growth inhibition,[14]; at 3.7 µM,7%
same,growth inhibition,[14]; at 11.0 µM,2%
same,growth inhibition,[14]; at 33.0 µM,38%
same,growth inhibition,[14]; at 100.0 µM,85% (active)
C=C(C)[C@@H]1CCc2c(O)c(O)c(=O)cc(C)c2C1,growth inhibition,[1]; at 1.2 µM,0%
same,growth inhibition,[1]; at 3.7 µM,21%
same,growth inhibition,[1]; at 11.0 µM,38%
same,growth inhibition,[1]; at 33.0 µM,77% (active)
same,growth inhibition,[1]; at 100.0 µM,98% (active)
same,growth inhibition,[2]; at 1.2 µM,7%
same,growth inhibition,[2]; at 3.7 µM,25%
same,growth inhibition,[2]; at 11.0 µM,37%
same,growth inhibition,[2]; at 33.0 µM,58%
same,growth inhibition,[2]; at 100.0 µM,99% (active)
same,growth inhibition,[3]; at 1.2 µM,-3%
same,growth inhibition,[3]; at 3.7 µM,8%
same,growth inhibition,[3]; at 11.0 µM,39%
same,growth inhibition,[3]; at 33.0 µM,68%
same,growth inhibition,[3]; at 100.0 µM,98% (active)
same,growth inhibition,[4]; at 1.2 µM,-10%
same,growth inhibition,[4]; at 3.7 µM,11%
same,growth inhibition,[4]; [16],41%
same,growth inhibition,[4]; at 11.0 µM,37%
same,growth inhibition,[4]; at 33.0 µM,80% (active)
same,growth inhibition,[4]; [17],97% (active)
same,growth inhibition,[4]; at 50.0 µM,91.6% (active)
same,growth inhibition,[4]; at 100.0 µM,98% (active)
same,growth inhibition,[5]; at 1.2 µM,2%
same,growth inhibition,[5]; at 3.7 µM,22%
same,growth inhibition,[5]; [16],41%
same,growth inhibition,[5]; at 11.0 µM,32%
same,growth inhibition,[5]; at 33.0 µM,61%
same,growth inhibition,[5]; [17],99% (active)
same,growth inhibition,[5]; at 50.0 µM,93% (active)
same,growth inhibition,[5]; at 100.0 µM,98% (active)
same,growth inhibition,[6]; at 1.2 µM,-30%
same,growth inhibition,[6]; at 3.7 µM,-14%
same,growth inhibition,[6]; at 11.0 µM,37%
same,growth inhibition,[6]; at 33.0 µM,85% (active)
same,growth inhibition,[6]; at 100.0 µM,99% (active)
same,growth inhibition,[7]; [16],46%
same,growth inhibition,[7]; [17],99% (active)
same,growth inhibition,[7]; at 50.0 µM,92.8% (active)
same,growth inhibition,[8]; at 1.2 µM,2%
same,growth inhibition,[8]; at 3.7 µM,20%
same,growth inhibition,[8]; at 11.0 µM,33%
same,growth inhibition,[8]; at 33.0 µM,90% (active)
same,growth inhibition,[8]; at 100.0 µM,99% (active)
same,growth inhibition,[9]; [16],3%
same,growth inhibition,[9]; [17],93% (active)
same,growth inhibition,[9]; at 50.0 µM,91.3% (active)
same,growth inhibition,[10]; at 1.2 µM,8%
same,growth inhibition,[10]; at 3.7 µM,23%
same,growth inhibition,[10]; [16],52%
same,growth inhibition,[10]; at 11.0 µM,43%
same,growth inhibition,[10]; at 33.0 µM,82% (active)
same,growth inhibition,[10]; [17],96% (active)
same,growth inhibition,[10]; at 50.0 µM,92.2% (active)
same,growth inhibition,[10]; at 100.0 µM,98% (active)
same,growth inhibition,[15]; at 1.2 µM,25%
same,growth inhibition,[15]; at 3.7 µM,36%
same,growth inhibition,[15]; at 11.0 µM,55%
same,growth inhibition,[15]; at 33.0 µM,85% (active)
same,growth inhibition,[15]; at 100.0 µM,99% (active)
same,growth inhibition,[12]; at 1.2 µM,1%
same,growth inhibition,[12]; at 3.7 µM,24%
same,growth inhibition,[12]; at 11.0 µM,50%
same,growth inhibition,[12]; at 33.0 µM,81% (active)
same,growth inhibition,[12]; at 100.0 µM,98% (active)
same,growth inhibition,[13]; [16],57%
same,growth inhibition,[13]; [17],96% (active)
same,growth inhibition,[13]; at 50.0 µM,92.2% (active)
same,growth inhibition,[14]; at 1.2 µM,1%
same,growth inhibition,[14]; at 3.7 µM,34%
same,growth inhibition,[14]; at 11.0 µM,48%
same,growth inhibition,[14]; at 33.0 µM,76% (active)
same,growth inhibition,[14]; at 100.0 µM,98% (active)
Cc1cccc(/C=N/NC(=S)N(C)CCc2ccccn2)n1,growth inhibition,[1]; at 1.2 µM,96% (active)
same,growth inhibition,[1]; at 3.7 µM,98% (active)
same,growth inhibition,[1]; at 11.0 µM,98% (active)
same,growth inhibition,[1]; at 33.0 µM,99% (active)
same,growth inhibition,[1]; at 100.0 µM,99% (active)
same,growth inhibition,[2]; at 1.2 µM,90% (active)
same,growth inhibition,[2]; at 3.7 µM,94% (active)
same,growth inhibition,[2]; at 11.0 µM,98% (active)
same,growth inhibition,[2]; at 33.0 µM,99% (active)
same,growth inhibition,[2]; at 100.0 µM,99% (active)
same,growth inhibition,[3]; at 1.2 µM,-23%
same,growth inhibition,[3]; at 3.7 µM,-11%
same,growth inhibition,[3]; at 11.0 µM,54%
same,growth inhibition,[3]; at 33.0 µM,84% (active)
same,growth inhibition,[3]; at 100.0 µM,90% (active)
same,growth inhibition,[4]; at 1.2 µM,91% (active)
same,growth inhibition,[4]; at 3.7 µM,94% (active)
same,growth inhibition,[4]; [16],16%
same,growth inhibition,[4]; at 11.0 µM,96% (active)
same,growth inhibition,[4]; at 33.0 µM,98% (active)
same,growth inhibition,[4]; [17],99% (active)
same,growth inhibition,[4]; at 50.0 µM,78.6% (active)
same,growth inhibition,[4]; at 100.0 µM,98% (active)
same,growth inhibition,[5]; at 1.2 µM,94% (active)
same,growth inhibition,[5]; at 3.7 µM,97% (active)
same,growth inhibition,[5]; [16],81% (active)
same,growth inhibition,[5]; at 11.0 µM,98% (active)
same,growth inhibition,[5]; at 33.0 µM,99% (active)
same,growth inhibition,[5]; [17],97% (active)
same,growth inhibition,[5]; at 50.0 µM,86.7% (active)
